Data reported in PubChem BioAssay (NCI).
This is part of a sample that, as a whole, favours compounds with a hit. Of some 79,000 tested, about 15% had one in any assay. Calls of active or inactive are those of the source. Cut-off read from the data, not from the text of the source: active = growth inhibition above about 70%; inactive = the rest.

How the values were obtained:
[1] = NCI Yeast Anticancer Drug Screen. Data for the rad50 strain (AID 155);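 note: 0% = growth of vehicle-only cultures of the same strain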; settings: S. cerevisiae rad50 strain growth inhibition; at 50.0 µM; stronger effect = higher value
Outline: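 Genetically altered yeast (DNA repair pathway); compound treatment; growth inhibition vs vehicle ctrl.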

[2] = NCI Yeast Anticancer Drug Screen. Data for the mec2-1 strain (AID 157); settings: S. cerevisiae mec2-1 strain, at 50.0 µM, stronger effect = higher value
Outline: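 Using mec2-1 yeast: add compound, measure growth, express inhibition versus vehicle-treated cultures.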

[3] = NCI Yeast Anticancer Drug Screen. Data for the sgs1 mgt1 strain (AID 161);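 note: 0% = growth of cultures given vehicle only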; settings: S. cerevisiae sgs1 mgt1 strain, at 50.0 µM, stronger effect = higher value
Outline: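 Yeast cells carrying a defined DNA-repair defect were exposed to test compounds. Growth inhibition was measured relative to vehicle-treated controls.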

[4] = NCI Yeast Anticancer Drug Screen. Data for the cln2 rad14 strain (AID 165);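 note: 0% = growth equal to vehicle treated cultures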; settings: S. cerevisiae cln2 rad14 strain, at 50.0 µM, stronger effect = higher value
Outline: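 Yeast strain cln2 rad14, bearing defects in cell cycle control and DNA repair, serves as the test system; values reflect growth inhibition compared with vehicle.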

[5] = NCI Yeast Anticancer Drug Screen. Data for the bub3 strain (AID 167); settings: S. cerevisiae bub3 mutant strain, at 50.0 µM, stronger effect = higher value
Outline: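 Yeast carrying a defined mutation is treated with each compound, and growth is compared with that of vehicle-exposed cells to give inhibition.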

[6] = NCI Yeast Anticancer Drug Screen. Data for the mlh1 rad18 strain (AID 175); settings: S. cerevisiae mlh1 rad18 strain growth inhibition; at 50.0 µM; stronger effect = higher value
Outline: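 Steps: expose repair-defective yeast to compound; measure growth; express inhibition against vehicle-treated controls.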

Measured: growth inhibition

OCC1CSCC1CO (stereo unspecified)
inactive: [1] 8.6% | [2] 12.8% | [3] -4.7% | [4] 15.3% | [5] 11.7% | [6] 3.5%

CCOC(=O)C1CCCCC1NC1CCCCC1C(=O)OCC (stereo unspecified)
inactive: [1] 4.65% | [2] -2.35% | [3] -22.9% | [4] -14.2% | [5] -16.2% | [6] 8.9%

COc1ccc(CC2=NCCc3cc(OCc4ccccc4)c(OC)cc32)cc1OCc1ccccc1
active: [5] 78.5% | [6] 93.8%
inactive: [1] 66.8% | [2] 55% | [3] 52.5% | [4] 30.6%

O=C(CN1C(=O)NC(c2ccccc2)(c2ccccc2)C1=O)NCCN1CCOCC1
inactive: [1] -1.65% | [2] 3.9% | [3] -5.95% | [4] -1.6% | [5] -0.1% | [6] 26.1%

Cc1noc(/N=C/c2ccccc2)c1C
inactive: [1] -6.8% | [2] -5.45% | [3] -5.3% | [4] -28.1% | [5] 4.4% | [6] -2.5%

CN/C=C(/c1ccc(OC)cc1)C(O)c1ccc(OC)c(OC)c1 (stereo unspecified)
inactive: [1] -17.9% | [2] -16.2% | [3] -38% | [4] 2.75% | [5] -10.8% | [6] -20.4%

COCCn1nc(-c2ccc(Cl)cc2)c(-c2ccc(Cl)cc2)c(C(C)=O)c1=O
inactive: [1] 12.2% | [2] -5.15% | [3] 0.9% | [4] 9.05% | [5] -1.7% | [6] -7.85%

O=[N+]([O-])c1cccc(Cc2nncc3ccccc23)c1
inactive: [1] 4.15% | [2] 35.9% | [3] 17.6% | [4] 0.05% | [5] 44.5% | [6] 17.7%

CCOc1cc2c(cc1O)CC[C@@H]1[C@@H]2CC[C@]2(C)C(OS(=O)OC3CC[C@@H]4[C@H]5CCc6cc(O)c(OCC)cc6[C@@H]5CC[C@@]34C)CC[C@@H]12 (stereo partly specified)
inactive: [1] -12.8% | [2] 0.25% | [3] 4.8% | [4] 26.7% | [5] 18.6% | [6] -15.5%

CCCCCCCCCCCCCCCCCC[N+](C)(C)Cc1c(Cl)c(Cl)c(Cl)c(Cl)c1Cl
inactive: [1] 10.8% | [2] 8.9% | [3] 20.4% | [4] -18.9% | [5] 24.6% | [6] 1.65%

Nc1cc([N+](=O)[O-])ccc1N1C(=O)CCCC1=O
inactive: [1] -15.2% | [2] -4.95% | [3] -10.1% | [4] -5.8% | [5] 5.85% | [6] 12.4%

N#CC1=C(c2ccccc2)NN(Cc2ccccc2)C(c2ccc(Cl)cc2)CC1=O (stereo unspecified)
inactive: [1] 31.9% | [2] 7.25% | [3] 8.25% | [4] -44.1% | [5] 2.6% | [6] 30.6%

Cc1cc(C)c(C(=O)CC(C)C)c(C)c1
inactive: [1] -8.15% | [2] -3% | [3] 4.2% | [4] 24.6% | [5] -3.45% | [6] -4.2%

C=CC1C(=O)N(C)[C@H](C(C)(C)C)N1C(=O)c1ccccc1 (stereo partly specified)
inactive: [1] 1.5% | [2] 11.9% | [3] 9.1% | [4] -18.9% | [5] 2% | [6] 10%

C=CC1C(C(=O)Nc2ccccc2)CN1C (stereo unspecified)
inactive: [1] 7.1% | [2] 14.4% | [3] -4.15% | [4] 18.3% | [5] 10.9% | [6] -3.4%

Cc1nc2cccc([N+](=O)[O-])c2s1
inactive: [1] 15.2% | [2] 1.7% | [3] 28.4% | [4] 11.7% | [5] 17.4% | [6] 20.4%

Cc1noc(NS(=O)(=O)c2ccc(NC(=S)/N=C/C(C(=O)c3ccccc3)=C(\O)c3ccccc3)cc2)c1C
inactive: [1] 10.7% | [2] 0.55% | [3] 18.7% | [4] -7.4% | [5] -5.15% | [6] 13.7%

O=C1/C(=C\C=C\c2ccccc2)CCC/C1=C/C=C/c1ccccc1
inactive: [1] 15.3% | [2] 5.05% | [3] 5.7% | [4] 20.8% | [5] 34% | [6] 3.1%

CC1=C(C(=O)Nc2ccccc2C)C(c2ccc(C3C(C(=O)Nc4ccccc4C)=CNC=C3C(=O)Nc3ccccc3C)cc2)C(C(=O)Nc2ccccc2C)=C(C)N1
inactive: [1] 29.3% | [2] 44.8% | [3] 28.9% | [4] 21% | [5] 50.4% | [6] 46%

Cc1c[nH]c2nc(C)n(-c3ccc(F)cc3)c(=N)c12
inactive: [1] 4.1% | [2] 2.4% | [3] -9.05% | [4] -14.6% | [5] 5.3% | [6] 5.3%

CC(=O)NCCCCNS(=O)(=O)c1ccc(C)cc1
inactive: [1] -16.1% | [2] -3.15% | [3] -17.4% | [4] -6.1% | [5] -0.7% | [6] 5.1%

O=C1CC(c2ccccc2)S(=O)c2ccccc2N1 (stereo unspecified)
inactive: [1] -7.5% | [2] 5.25% | [3] -9.9% | [4] 26.8% | [5] 11.6% | [6] -1.25%

CN(C)Cc1cc(N=Nc2c(Cl)cccc2Cl)ccc1O
inactive: [1] 14.4% | [2] 19.8% | [3] 8.35% | [4] 1.95% | [5] 28% | [6] 18.4%

O=c1c2ccccc2c(=O)n2n1C1CCC2C1
inactive: [1] 7.05% | [2] -0.55% | [3] -7.9% | [4] -3.75% | [5] 1.85% | [6] -6.15%

NCCNCCCNC(=O)c1cc(-c2ccccc2)nc2ccccc12
inactive: [1] -18.8% | [2] -6.35% | [3] -1.7% | [4] -11.9% | [5] 14.9% | [6] -3.95%

CC(=O)c1ccc(C(=O)O)cc1
inactive: [1] 13.7% | [2] -11.6% | [3] 2.45% | [4] -0.15% | [5] -4.3% | [6] 6.15%

CCN(CC)/N=C\c1c2ccccc2cc2ccccc12
inactive: [1] 19.8% | [2] 11.2% | [3] 7.7% | [4] 9.4% | [5] 13.3% | [6] 60.4%

COc1ccc(N)c(C(=O)CCNC(C)=O)c1
inactive: [1] -23.2% | [2] -9.7% | [3] -21.2% | [4] -7.05% | [5] -26.6% | [6] -25.4%

CCOC(=S)SCC(=O)c1ccc(Br)cc1
active: [2] 70.5% | [6] 83.5%
inactive: [1] 67% | [3] 66.8% | [4] -7.5% | [5] 55.2%

O=S(=O)([O-])c1ccc2c[n+]3ccccc3cc2c1
inactive: [1] -16.1% | [2] 5% | [3] -0.95% | [4] -44.6% | [5] 6.1% | [6] -10.3%

Cc1ccc(NC(=O)Nc2ccc(Cl)cc2)c(C)c1
inactive: [1] -12.8% | [2] -6% | [3] 1.65% | [4] -28.6% | [5] 5.6% | [6] -0.65%

O=C(COc1cccc(C(=O)O)c1)Nc1ccccc1
inactive: [1] 3.5% | [2] 7.9% | [3] 12.4% | [4] -1.4% | [5] 50.8% | [6] 8%

O=C(OCc1ccccc1)C1CC1 (tested in a mixture with another compound)
inactive: [1] 12.1% | [2] 14.8% | [3] 15.4% | [4] 6.1% | [5] 20.8% | [6] 25.2%

Cc1cc2c(=O)cc(-c3ccc(C(F)(F)F)cc3)oc2c(C(=O)O)c1C
inactive: [1] -34.6% | [2] -3.8% | [3] -2.3% | [4] 13.1% | [5] 0.4% | [6] 12.8%

COc1ccc(Cl)cc1NC(=O)c1cccc([N+](=O)[O-])c1
inactive: [1] -2.45% | [2] 0.7% | [3] 12.9% | [4] -13.9% | [5] 16.9% | [6] -1.25%

CCCCNC(=S)N(CCCC)CCCC
inactive: [1] 21.8% | [2] 18.2% | [3] 10.3% | [4] -16.2% | [5] 30.9% | [6] 13.1%

O=c1[nH]c(=O)n(COCc2ccccc2)c2ccc(Br)cc12
inactive: [1] -7.55% | [2] -9.5% | [3] -2.75% | [4] -20.4% | [5] -6.95% | [6] -61.5%

CC[C@@]1(C)CCC2c3ccc(O)cc3CC[C@H]2C1C (stereo partly specified)
inactive: [1] -2.1% | [2] -9.1% | [3] 21.4% | [4] 42.6% | [5] -8.75% | [6] -6.6%

Cc1noc2ncnc(NCCCN(C)C)c12
inactive: [1] 13.4% | [2] 4.3% | [3] -0.8% | [4] -6.95% | [5] 1.55% | [6] -0.9%

OCCn1nnc2ccccc21
inactive: [1] -0.55% | [2] -2% | [3] -4.35% | [4] 5.35% | [5] 1.7% | [6] -3.7%

Nc1ncc2[nH]c(I)nc2n1
inactive: [1] 16.9% | [2] 19.9% | [3] 0.65% | [4] 0.7% | [5] 40.2% | [6] 26.4%
